In all, about 87,000 compounds went through this assay and about 540 (0.62%) were called active. This is one part of a sample in which actives are shown more often than they occur. No rule for the calls is given here. Measured potencies and affinities stand elsewhere.
assay: inhibitors of MT1-MMP promoter transcription, cell-based, luciferase reporter, luminescence (AID 618); settings: MT1-MMP promoter luciferase reporter cells;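 also: actives suppress MT1-MMP promoter-driven transcription so potencies describe inhibitors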

outcome, inactive:
CC1C(=O)CCN(C(C)(C)C)C1C (stereo not drawn)
CCOC(=O)CNC(=O)C(CC(C)C)NC(=O)C1CCCCC1 (stereo not drawn)
Cc1ccc(CNCc2cc3c(C(C)(C)C)nn(-c4ccccc4)c3[nH]c2=O)cc1
CCCn1c(=O)c2ccccc2n2c(SCC(=O)c3cc(C)n(CCOC)c3C)nnc12
COc1ccccc1CN1CCSCC1
CCN(CC)S(=O)(=O)c1ccc(NC(=O)CN(c2ccc(OC)cc2OC)S(C)(=O)=O)cc1
CCOC(=O)CCc1c(C)n(CC)c2cc(-c3ccccc3OC)nn2c1=O
CCn1cc(Br)c(C(=O)Nc2cccc(SC)c2)n1
N#Cc1nc(-c2ccco2)oc1N1CCN(c2cccc(Cl)c2)CC1
O=C(/C=N/O)Nc1ccccc1C(=O)O
CCN(CC)CCCNC(=O)c1cc(-c2ccc(Cl)cc2)on1
Cc1cc(N2CCC(C)CC2)n2ncc(-c3ccccc3)c2n1
CCN(CC)c1ccc(NC(=O)c2cnc3ccccn3c2=O)c(C)c1
CCOC(CNC(=O)c1ccc2nc(N3CCC(C)CC3)sc2c1)OCC
COc1ccccc1-c1cc(C(F)(F)F)nc(S(=O)(=O)CCCC(=O)O)n1
Clc1cc(Cl)c(OCc2nc(-c3ccccn3)no2)cc1Cl
Cc1oc(-c2ccc3c(c2)OCCO3)cc1C(=O)NC(CCC(=O)O)C(=O)O (stereo not drawn)
CC1=CC(=C2C(=O)c3ccccc3C2=O)C=C(C)N1C
COc1ccc(-c2cc3nc4c(c(=O)n3[nH]2)CCC4)cc1
CCOC(=O)c1cc(C)n(CCc2ccccc2)c1C
c1ccc(-c2ccc(-c3nc(-c4cccnc4)no3)cc2)cc1
Cc1ccc(-c2ccccc2NC(=O)CCl)o1
COCCn1c(N)c(S(=O)(=O)c2cccs2)c2nc3ccccc3nc21
COc1ccc(N(C)S(=O)(=O)c2ccc3c(c2)oc(=O)n3C)cc1
O=C(NCCCN1CCCC1=O)c1cc(=O)c2ccccc2o1
O=C(CSCCO)Nc1ccc(C2CCCCC2)cc1
COc1ccc(C)cc1S(=O)(=O)N(C)CC(=O)Nc1ccccc1
Cc1ccc(O)c(C(=O)CC(=O)c2cccc(F)c2)c1
COc1ccc(/C=N/n2cnnc2SCc2ccccc2)cc1
O=C(O)c1ccc(COc2cccc(CO)c2)cc1
COc1ccc(OC)c(C(C)NC=O)c1 (stereo not drawn)
Oc1ccccc1-c1cc(-c2cccc(F)c2)n[nH]1
O=C(N1CCOCC1)N1CCN(c2ccccn2)CC1
Cc1ccc(C(=O)NNC(=O)Cc2ccccc2)cc1
COc1ccc(-c2nnc(-c3ccc(N)cc3)o2)cc1
O=C(c1cc(-c2ccccc2)on1)N1CCCC1
O=C(O)c1cnn(-c2ccccc2)c1-n1cccc1
C=CCSc1nnc(-c2ccc(Cl)cc2Cl)o1
N#CC1=C(N)Oc2cc3ccccc3cc2C1c1cccnc1 (stereo not drawn)
CC(CN1CCOCC1)OC(=O)c1ccccc1Br (stereo not drawn)
Cc1cc(C)n(-c2nc3c(c(=O)[nH]c(=O)n3C)n2CCc2ccccc2)n1
COc1cccc(C2CC(=O)Nc3cc4c(cc32)OCCO4)c1OC(C)C (stereo not drawn)
CN1CCN(CCCN2c3ccccc3Sc3ccc(C(F)(F)F)cc32)CC1
O=C(COc1ccc(S(=O)(=O)NC2CCCCC2)cc1)NCC1CCCO1 (stereo not drawn)
CC1(C)CC(=O)C2=C(C1)Nc1ccccc1NC2c1cccnc1 (stereo not drawn)
Cc1ccc(N(C(C)C(=O)N2CCC(C)CC2)S(C)(=O)=O)cc1C (stereo not drawn)
CCOC(=O)c1ccccc1NC(=O)CN(c1ccccc1C)S(C)(=O)=O
c1ccc(-c2cn3c(n2)CCC3)cc1
COC(=O)c1sc(NC(=O)c2cc3c(s2)CCCC3)nc1C
Cc1ccc(C(=O)N/N=C/c2sc(=O)n(Cc3cccc(C(=O)O)c3)c2Cl)cc1
Cc1cccc(NC(=O)CSc2nnc(-c3ccccc3C)o2)c1
NC(=O)c1c(NC(=O)c2ccco2)sc2c1CCC2
CC(=O)N1CCn2c3c(c(=O)c4cc(C)ccc42)CCC31 (stereo not drawn)
O=c1/c(=C/c2ccc(O)cc2)sc2n1CCCN=2
CCCCCOC(=O)CSc1n[nH]c(=O)[nH]c1=O
C/C=C(/C(=C/C)c1ccc(O)cc1)c1ccc(O)cc1
O=C(CNS(=O)(=O)c1ccccc1)NCc1ccccn1
CC(=O)c1cnc2cc(-c3ccc(Cl)cc3)nn2c1C
CCOC(=O)COc1cccc2c(=O)n(CC(=O)NCc3ccc4c(c3)OCO4)ccc12
Cc1cc(C(=O)NCCCN2CCOCC2)n(-c2ccccc2)n1
C=C(c1ccc(OC)cc1)c1ccc(OC)cc1
CC(C)OC(=O)C(C)Oc1ccc(C(=O)NCCc2ccccc2)cc1 (stereo not drawn)
CCCCCCn1c(N2CCN(c3ccccc3)CC2)nc2c1c(=O)n(C)c(=O)n2C
COCCn1c(SCC(=O)N2CCC(C)CC2)nc2ccccc2c1=O
O=S(=O)(Nc1cccc2c1ccc1cccn12)c1cccs1
COc1ccc(CNc2nc3ccccc3n2CCN2CCOCC2)cc1
Cc1ccc(C)c(C(=O)CN2C(=O)c3ccccc3S2(=O)=O)c1
CCN(CC)c1ccc2cc(-c3nnc(-c4ccccc4)o3)c(=O)oc2c1
Cc1c(NC(=O)c2cnn3c2NC(c2ccc(Br)cc2)CC3C(F)(F)F)c(=O)n(-c2ccccc2)n1C (stereo not drawn)
C=CCn1c(/N=C/c2ccc(N(C)C)cc2)nc2ccccc21
C/C=C/COC(=O)c1[nH]c2c(c1C)C(=O)CC(c1ccc(N(C)C)cc1)C2 (stereo not drawn)
CSCC[C@H](NC(=O)CCn1nnc2ccccc2c1=O)C(=O)O
Cc1cccc(OCC(=O)Nc2cccc(O)c2)c1
Cc1oc(C)c(C(=O)Nc2ccc(CC(=O)O)cc2)c1C(=O)Nc1ccc(CC(=O)O)cc1
Cc1noc(C)c1CSc1nnc2n(-c3ccccc3)c(=O)c3ccccc3n12
O=C(C1CCCN(S(=O)(=O)c2cnc[nH]2)C1)N1CC(=O)N(CCc2ccccc2)C(=O)C1 (stereo not drawn)
Nc1ccc(-c2nc3c(Cl)c(N)ccc3[nH]2)cc1
Cc1cccc(NC(=O)c2cc3n(n2)C(C(F)(F)F)CC(c2ccc4c(c2)OCO4)N3)c1 (stereo not drawn)
Cc1cccc(NC(=O)CN2C(=O)COc3ccc(Cl)cc32)c1
N=c1n(CCN2CCOCC2)c2ccccc2n1Cc1ccccc1Br
Cc1cc(C(F)(F)F)n2ncc(-c3ccc(F)cc3)c2n1
CN(C)CCCN1c2ccccc2Sc2ccccc21
Cc1ccc(C2CC(c3ccco3)n3nc(N)nc3N2)cc1 (stereo not drawn)
CCOC(=O)N1CCN(C(=O)CN(c2cccc(C(F)(F)F)c2)S(C)(=O)=O)CC1
CCOc1ccc(NC(=O)CCCc2cc(-c3ccc(OCC)cc3)on2)cc1
O=C(Nn1cnnc1)c1cc(-c2ccccn2)nc2ccccc12
O=C(O)Cc1ccc(NC(=O)c2ccc(NC(=O)c3ccco3)cc2)cc1
CCCc1cc(C(=O)Nc2cc(OC)c(Cl)cc2OC)no1
Cc1ccc(C)c(-c2nc3cc(N)ccc3o2)c1
COc1cccc(NC(=O)CCN2C(=O)c3ccccc3S2(=O)=O)c1
CC(=O)Nc1cc(-c2ccc(Cl)cc2)nn1-c1ccccc1
O=C(CSc1ccc(-c2nc3ccccc3[nH]2)cn1)N1CCN(C(=O)c2ccco2)CC1
Cc1cc(NC(=O)c2ccccc2F)n(-c2nc3ccccc3[nH]2)n1
O=c1oc2ccccc2n1CCCOc1ccccc1
Cc1ccccc1-c1nc2cc(N)ccc2o1
O=C(Cn1cnc2c(nnn2Cc2ccc(F)cc2)c1=O)OCc1ccccc1
CCOc1ccc(C2=Nn3c(nnc3-c3ccc(OC)cc3)SC2)cc1
Cc1cc(S(=O)(=O)N(Cc2ccc(F)cc2)CC2CCCO2)ccc1-n1cnnn1 (stereo not drawn)
CCC(C)(C)n1nnnc1CN1CCC(c2nc3ccc(C)cc3[nH]2)CC1
c1ccc2c(c1)c1c3n2CCNC3CCC1 (stereo not drawn)
CCCc1cc(C(=O)Nc2nnc(C)s2)cs1
COc1ccc(OCc2nc3ccccc3[nH]2)cc1
NS(=O)(=O)c1ccc(Nc2nc(-c3ccc4ccccc4c3)cs2)cc1
CCc1c(C)nc2ncnn2c1N1CCCC(C(=O)Nc2ccc(NC(C)=O)cc2)C1 (stereo not drawn)
Cc1cccc(CS(=O)(=O)Cc2ccc(C(=O)O)o2)c1
COc1ccc(Cn2c3nc4ccccc4nc3c3c(=O)n(Cc4ccco4)c(C)nc32)cc1
c1ccc(CN2CCN(c3nc4ccccc4c4ccccc34)CC2)cc1
O=C(O)CCCc1nc(-c2ccccc2)no1

outcome, active:
COc1cc(/C=N/O)ccc1OCc1ccc(C(=O)O)cc1
CCc1nn2cc(-c3ccccc3)nc2s1
Cc1nc(-c2ccc(NC(=O)c3cccs3)cc2)cs1
CC1=CC(C)(C)N(S(=O)(=O)c2ccc(C)cc2)c2ccc(C)cc21
COc1ccc(/C=N\n2nnc3ccccc32)cc1
c1cc2c(cc1C1CCCCC1)c1c3n2CCCNC3CCC1 (stereo not drawn)
C=CS(=O)(=O)c1ccc(Oc2ccc(S(=O)(=O)C=C)cc2)cc1
CCCCCCc1ccc(-c2ncc(N)cn2)cc1
Cc1cccc(N2CCN(C(=O)c3ccc(CS(=O)(=O)c4ccccc4C)o3)CC2C)c1 (stereo not drawn)
COc1ccc(C(=O)Nc2ccc(C)cn2)c(OC)c1
